This passage reports composite z-score and z-score results from PubChem BioAssay.

Active and inactive are the calls of the source. Unless noted, the rule behind the calls is not given here.

Experiment [1] is described as follows: anti-His antibody binders, primary screen, artefact control for SMM control protein annotation, biochemical, small-molecule microarray, 635 nm fluorescence (AID 1128).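 Note: score merges feature fluorescence with signal-to-noise for each printed compound spot.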 The following applies: anti-His Alexa647 antibody binding, higher = more signal.
Experiment [2] relates to Human papillomavirus type 1a E7 protein (residues 1-88). The experiment in a line: HPV1a E7 small-molecule binders, primary screen, biochemical, small-molecule microarray, residues 1-88, 635 nm (AID 1129). To be noted: small-molecule microarray binding, fluorescence 635 nm; higher = more signal.
Experiment [3] addresses Focal adhesion kinase 1 (Homo sapiens) (UniProt Q05397). The experiment can be described thus: small-molecule microarray binders of FAK, primary screen, biochemical, 635/667 nm fluorescence, BSA, DTT (AID 1130).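 Note: composite of spot emission at 667 nm and signal to noise over triplicate slides.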 The following applies: PTK2 binding, 635 nm fluorescence, higher = more signal.
The subject of experiment [4] is Fibrinogen (Alexa647-labelled). The experiment can be described thus: fibrinogen binders on compound microarrays, profiling panel, artefact control for SMM control-protein annotation, biochemical, small-molecule microarray, 635/667 nm fluorescence (AID 1131).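 Note: z-score merges 667 nm fluorescence with per-spot signal-to-noise over triplicate slides.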 The following applies: fibrinogen-A647 binding fluorescence, higher = more signal.
For experiment [5], the target named is Follistatin (Homo sapiens) (UniProt P19883). The experiment in a line: follistatin binders on small-molecule microarrays, primary screen, biochemical, small-molecule microarray, 635/667 nm fluorescence (AID 1132). To be noted: FST binding, 635 nm fluorescence, higher = more signal.
The target in experiment [6] is Fibroblast growth factor 2 (Homo sapiens) (UniProt P09038). The experiment in a line: FGF2 binders on small-molecule microarrays, primary screen, biochemical, small-molecule microarray, 635/667 nm fluorescence (AID 1133). To be noted: small-molecule microarray binding, FGF2, fluorescence 635/667; higher = more signal.
Experiment [7] in a line: mitochondrial membrane potential change in A549 cells, profiling panel, cell-based, JC-1 fluorescence, basal, 24 h, 100 nL (AID 1138).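 Note: A549 lung adenocarcinoma cells under basal conditions with no added stimulus; test concentration not given here.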 The following applies: higher = more signal.
The subject of the next experiment is Lefty1. The experiment in a line: Lefty1 binders on small-molecule microarrays, primary screen, biochemical, small-molecule microarray, 635/667 nm fluorescence (AID 1139). To be noted: small-molecule microarray binding, fluorescence 635/667; higher = more signal.
Experiment [8] concerns wheat germ agglutinin (Triticum aestivum), Alexa647-labelled. The experiment in a line: wheat germ agglutinin binders on compound microarrays, profiling panel, artefact control for SMM control-protein annotation, biochemical, small-molecule microarray, 635/667 nm fluorescence (AID 1140).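 Note: score merges 667 nm feature emission with signal to noise over triplicate slides.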 The following applies: WGA-A647 binding, 635 nm fluorescence, higher = more signal.
Experiment [9] addresses Luciferin 4-monooxygenase (Photinus pyralis) (UniProt P08659). The experiment in a line: firefly luciferase enzyme inhibitors, primary screen, biochemical, luminescence, purified enzyme, 2006 set (AID 1141).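 Note: cell-free assay with purified firefly luciferase at 100 ng per well in PBS; test concentration not given here.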 To be noted: SteadyGlo luminescence, 30 min, higher = more signal, called active from +8 up or from −8 down.
The test system of experiment [10] is Wnt5a (protein binding on small-molecule microarray). The experiment in a line: Wnt5a binders on small-molecule microarray, primary screen, biophysical, 635/667 nm fluorescence (AID 1142).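 Note: fluorescence read at 667 nm with signal to noise per printed feature.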 To be noted: 635 nm fluorescence, higher = more signal.
Experiment [11] is described as follows: cell viability in Huh7 cells, primary screen, cytotoxicity control for HCV replication inhibitor project, CellTiter-Glo luminescence, basal, 48 h (AID 1143).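 Note: Huh7 hepatoma cells carrying a hepatitis C replication reporter with no stimulus; test concentration not given here.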 The following applies: Huh7 HCV replicon, higher = more signal, called active from +8 up or from −8 down.
Experiment [12] is described as follows: P. aeruginosa biofilm formation inhibitors, primary screen, PAO1 strain, BacTiter-Glo luminescence, LB-PBS (AID 1144). The following applies: 12 h, higher = more signal.
Experiment [13] can be described thus: CREB reporter modulators without forskolin, primary screen, cell-based, PC12, CRE-LacZ reporter, unstimulated (AID 1145). The following applies: no forskolin, luminescence, 4.5 h, higher = more signal, called active from +8 up or from −8 down.
A short description of experiment [14]: CREB reporter modulators under forskolin, primary screen, cell-based, PC12, CRE-LacZ reporter, forskolin-stimulated (AID 1146).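 Note: PC12 cells with 6xCRE LacZ reporter stimulated by forskolin 10 µM; beta-galactosidase reporter signal reflecting CREB driven transcription.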 To be noted: luminescence, 4.5 h, higher = more signal, called active from +8 up or from −8 down.
For experiment [15], the target named is Streptavidin (Streptomyces avidinii) (UniProt P22629). The experiment in a line: streptavidin binders on small-molecule microarray, primary screen, artefact control for SMM compound annotation, biophysical, 635/667 nm fluorescence (AID 1147).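 Note: signal reflects streptavidin binding to arrayed compounds as a control protein.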 The following applies: streptavidin binding, higher = more signal.
The nature of experiment [16]: small-molecule binders of probe aInhba, primary screen, biochemical, small-molecule microarray, 635/667 nm fluorescence (AID 1148).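 Note: score merges 667nm spot fluorescence with signal-to-noise for antibody binding to printed compounds.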 The following applies: higher = more signal.
The target in experiment [17] is Torsin-1A (Homo sapiens) (UniProt O14656). The experiment can be described thus: torsin A binders from cell lysate, primary screen, small-molecule microarray, wild-type, 635/667 nm (AID 1149). To be noted: COS7 hTOR1A-WT lysate, 635 nm fluorescence, higher = more signal.
Experiment [18] shares this target. The experiment can be described thus: small-molecule binders of mutant TOR1A in lysate, primary screen, cell lysate, small-molecule microarray, COS7 lysate, 635/667 nm fluorescence (AID 1150).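 Note: score pools 667 nm emission and signal to noise measuring lysate protein binding.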 To be noted: COS7 hTOR1A mutant lysate, 635 nm fluorescence, higher = more signal.
For experiment [19], the system named is Sonic hedgehog protein (Shh). The experiment in a line: small-molecule binders of Shh protein, primary screen, biochemical, small-molecule microarray, 635/667 nm fluorescence (AID 1151).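 Note: Shh protein binding to compounds spotted on small-molecule microarray slides; score combines spot fluorescence intensity with signal-to-noise across triplicate slides.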 To be noted: small-molecule microarray binding, 635 nm fluorescence; higher = more signal.

Torsin-1A (Homo sapiens), sequence (O14656 whole entry, looked up): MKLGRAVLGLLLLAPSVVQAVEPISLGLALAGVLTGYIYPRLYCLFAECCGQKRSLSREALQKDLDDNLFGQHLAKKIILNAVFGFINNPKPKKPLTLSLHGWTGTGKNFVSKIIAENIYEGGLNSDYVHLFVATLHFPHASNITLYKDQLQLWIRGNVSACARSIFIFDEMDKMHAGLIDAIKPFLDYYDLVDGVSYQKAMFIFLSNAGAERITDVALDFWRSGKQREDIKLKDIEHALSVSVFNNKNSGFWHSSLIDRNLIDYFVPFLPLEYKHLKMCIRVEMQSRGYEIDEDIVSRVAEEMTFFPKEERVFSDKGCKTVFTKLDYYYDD
Focal adhesion kinase 1 (Homo sapiens), sequence (Q05397 whole entry, looked up): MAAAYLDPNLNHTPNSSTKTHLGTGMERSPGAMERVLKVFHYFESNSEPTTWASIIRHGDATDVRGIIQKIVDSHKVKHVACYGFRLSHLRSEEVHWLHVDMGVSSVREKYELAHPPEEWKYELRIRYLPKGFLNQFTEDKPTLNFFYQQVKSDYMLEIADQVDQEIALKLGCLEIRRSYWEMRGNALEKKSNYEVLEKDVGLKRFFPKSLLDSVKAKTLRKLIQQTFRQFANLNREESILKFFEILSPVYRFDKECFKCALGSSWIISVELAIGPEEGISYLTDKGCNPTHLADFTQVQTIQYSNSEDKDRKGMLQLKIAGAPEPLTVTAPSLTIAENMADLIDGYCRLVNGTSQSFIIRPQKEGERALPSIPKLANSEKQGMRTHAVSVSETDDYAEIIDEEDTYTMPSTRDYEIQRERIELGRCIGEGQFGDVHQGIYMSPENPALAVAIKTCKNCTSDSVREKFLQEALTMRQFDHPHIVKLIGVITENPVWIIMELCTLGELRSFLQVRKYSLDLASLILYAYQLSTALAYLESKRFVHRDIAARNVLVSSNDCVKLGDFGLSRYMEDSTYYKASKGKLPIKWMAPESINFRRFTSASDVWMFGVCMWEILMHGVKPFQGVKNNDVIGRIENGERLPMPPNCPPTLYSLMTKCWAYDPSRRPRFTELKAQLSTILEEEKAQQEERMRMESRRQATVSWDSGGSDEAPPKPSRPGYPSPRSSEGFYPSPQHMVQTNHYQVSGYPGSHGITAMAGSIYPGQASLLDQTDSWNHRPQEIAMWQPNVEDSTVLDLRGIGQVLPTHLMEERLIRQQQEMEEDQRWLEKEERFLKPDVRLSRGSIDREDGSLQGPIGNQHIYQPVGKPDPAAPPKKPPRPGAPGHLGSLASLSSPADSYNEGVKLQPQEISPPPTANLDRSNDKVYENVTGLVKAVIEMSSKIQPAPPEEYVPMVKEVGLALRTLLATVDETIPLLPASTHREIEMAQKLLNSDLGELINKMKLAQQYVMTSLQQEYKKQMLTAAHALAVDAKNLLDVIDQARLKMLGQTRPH
Streptavidin (Streptomyces avidinii), sequence (P22629 whole entry, looked up): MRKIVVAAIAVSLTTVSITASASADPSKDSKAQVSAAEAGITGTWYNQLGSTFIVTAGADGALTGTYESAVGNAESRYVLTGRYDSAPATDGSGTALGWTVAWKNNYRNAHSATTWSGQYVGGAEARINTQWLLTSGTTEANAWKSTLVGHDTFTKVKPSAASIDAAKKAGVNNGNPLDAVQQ
Fibroblast growth factor 2 (Homo sapiens), sequence (P09038 whole entry, looked up): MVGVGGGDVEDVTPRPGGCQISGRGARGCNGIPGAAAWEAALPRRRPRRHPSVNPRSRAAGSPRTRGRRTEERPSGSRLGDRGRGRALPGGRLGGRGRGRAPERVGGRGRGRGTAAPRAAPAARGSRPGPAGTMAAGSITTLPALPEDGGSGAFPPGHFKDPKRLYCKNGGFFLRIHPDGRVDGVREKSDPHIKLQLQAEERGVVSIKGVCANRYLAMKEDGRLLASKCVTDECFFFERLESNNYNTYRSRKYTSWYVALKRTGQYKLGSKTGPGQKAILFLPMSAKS
Follistatin (Homo sapiens), sequence (P19883 whole entry, looked up): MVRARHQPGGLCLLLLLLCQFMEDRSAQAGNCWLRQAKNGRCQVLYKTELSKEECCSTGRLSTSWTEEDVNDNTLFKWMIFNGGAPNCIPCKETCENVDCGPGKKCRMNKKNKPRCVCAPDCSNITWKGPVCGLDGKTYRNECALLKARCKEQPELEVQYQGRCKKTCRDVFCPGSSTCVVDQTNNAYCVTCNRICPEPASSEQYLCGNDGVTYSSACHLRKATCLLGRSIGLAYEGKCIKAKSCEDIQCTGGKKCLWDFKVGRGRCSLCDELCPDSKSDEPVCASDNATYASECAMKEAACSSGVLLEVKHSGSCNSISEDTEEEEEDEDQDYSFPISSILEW
Luciferin 4-monooxygenase (Photinus pyralis), sequence (P08659 whole entry, looked up): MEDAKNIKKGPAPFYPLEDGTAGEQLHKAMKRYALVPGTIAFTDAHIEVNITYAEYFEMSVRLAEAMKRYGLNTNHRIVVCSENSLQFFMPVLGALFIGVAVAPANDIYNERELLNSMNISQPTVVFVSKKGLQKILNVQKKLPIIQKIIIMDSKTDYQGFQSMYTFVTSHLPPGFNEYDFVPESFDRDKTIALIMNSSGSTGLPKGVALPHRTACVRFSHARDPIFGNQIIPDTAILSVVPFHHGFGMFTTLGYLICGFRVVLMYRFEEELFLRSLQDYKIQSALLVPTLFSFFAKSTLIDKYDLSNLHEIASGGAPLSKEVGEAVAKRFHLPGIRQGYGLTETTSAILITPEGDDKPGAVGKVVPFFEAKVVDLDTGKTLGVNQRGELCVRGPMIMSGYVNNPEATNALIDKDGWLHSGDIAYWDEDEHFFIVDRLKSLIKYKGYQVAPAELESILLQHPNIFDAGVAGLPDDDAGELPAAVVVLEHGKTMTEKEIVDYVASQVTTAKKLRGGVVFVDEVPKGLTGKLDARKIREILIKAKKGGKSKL

`C=CCNC(=O)[C@@H]1[C@H]2C(=O)O[C@H](c3ccccc3)[C@H](c3ccccc3)N2[C@H](c2ccc(O)cc2)[C@@]12C(=O)Nc1ccc(C#CCCO)cc12`: the composite z-score in [1] was 0.111; in [2], -0.756; in experiment [3], 1.33; in [4], -1.22; in [5] it was -0.773; in experiment [6], -0.53. Also, the composite z-score is -0.836 with Lefty1; 1.24 in experiment [8]; 0.177 in experiment [10]; -0.955 in [15]; -0.153 in experiment [16]; -1.05 with Torsin-1A (Homo sapiens) [17]. Also, the results for the composite z-score (in the experiment with Torsin-1A (Homo sapiens) [18]; in experiment [19]) were -0.106 and -0.736, respectively. In addition, the z-score was -0.0797 in experiment [7]; 1.05 (inactive) in experiment [9]; -2.21 (inactive) in experiment [11]; -0.661 (inactive) in [12]; 0.0384 (inactive) in experiment [13]; -0.612 (inactive) in experiment [14].

On to `[N-]=[N+]=NCc1ccccc1[C@H]1OC(c2ccc(OCCCO)cc2)=N[C@@]1(Cc1ccccc1)C(N)=O`, for which the composite z-score was 1.85 in [1]; 1.24 in experiment [2]; 0.5 in [3]; 1.04 in experiment [4]; 0.405 in experiment [5]; -0.135 in experiment [6]. For the same compound, the composite z-score in the experiment with Lefty1 was -0.572; in experiment [8] it was 1.37; in [10], 0.765; in experiment [15], 2.31; in experiment [16], 0.278; with Torsin-1A (Homo sapiens) [17], 0.217. Further, the composite z-score was 0.65 with Torsin-1A (Homo sapiens) [18] and -1.13 in experiment [19]. The z-score in experiment [7] was 2.44; in experiment [9] it was -1.89 (inactive); in experiment [11] it was -1.18 (inactive); in [12] it was -0.293 (inactive); in [13] it was 0.479 (inactive); in experiment [14] it was -1.43 (inactive).

Turning to `CCCCC(CC)C(O)C1C=CC2C(=O)NC(=O)C2N1Nc1ccccn1` (stereo not given), the composite z-score in [1] is 2.27; in experiment [2], 1.17; in [3], 0.178; in experiment [4], 1; in [5], 0.962; in experiment [6] it was -0.539. In addition, the composite z-score in the experiment on Lefty1 is 0.21; in experiment [8] it was 1.21; in [10], -0.129; in [15], 0.91; in experiment [16] it was -0.0405; with Torsin-1A (Homo sapiens) [17], 0.312. Moreover, the composite z-score in the experiment with Torsin-1A (Homo sapiens) [18] was 0.624; in experiment [19] it was -0.0493. Further, the z-score in experiment [7] was 0.933; in experiment [9], -1.55 (inactive); in experiment [11], 0.683 (inactive); in [12] it was -1.03 (inactive); in [13] it was -0.322 (inactive); in experiment [14] it was -0.634 (inactive).

With `CN1C(=O)C2C=CC(C(O)COCc3ccccc3)N(Nc3ccccc3)C2C1=O` (stereo not given), the composite z-score in experiment [1] is 0.563; in experiment [2] it was 0.593; in experiment [3] it was 0.324; in experiment [4], 0.711; in experiment [5] it was 0.433; in [6], -0.11. For the same compound, the composite z-score is 0.135 with Lefty1; 0.681 in experiment [8]; 0.122 in experiment [10]; 0.37 in [15]; -0.018 in [16]; -0.24 with Torsin-1A (Homo sapiens) [17]. Further, the composite z-score with Torsin-1A (Homo sapiens) [18] worked out at 0.162; in experiment [19] it was 0.0686. In addition, the z-score in experiment [7] is 1.64; in [9], 0.982 (inactive); in [11] it was 0.631 (inactive); in experiment [12], -0.0726 (inactive); in experiment [13] it was 1.59 (inactive); in experiment [14] it was -0.236 (inactive).

For the compound `C=CC[C@]1(C(=O)N(C)C)N=C(c2ccc(OCCCO)cc2)O[C@H]1c1ccccc1`, the composite z-score in experiment [1] is 0.661; in experiment [2] it was 1.23; in experiment [3] it was 1.04; in experiment [4], 0.951; in experiment [5], 0.915; in [6], -0.165. In addition, the composite z-score was found to be 0.457 in the experiment on Lefty1; 0.149 in [8]; 0.902 in [10]; 0.197 in experiment [15]; 0.0471 in experiment [16]; 0.62 in the experiment with Torsin-1A (Homo sapiens) [17]. For the same compound, the results for the composite z-score (with Torsin-1A (Homo sapiens) [18]; in experiment [19]) were 1.27 and 0.757, respectively. Also, the z-score is -0.259 in [7]; -1.52 (inactive) in experiment [9]; -4.69 (inactive) in experiment [11]; -0.87 (inactive) in [12]; -0.38 (inactive) in experiment [13]; -1.19 (inactive) in experiment [14].
